IDH1 R132H inh = qHTS for Inhibitors of mutant isocitrate dehydrogenase 1 (IDH1): qHTS; Isocitrate dehydrogenase [NADP] cytoplasmic (Homo sapiens), O75874; IDH1-R132H enzyme, NADPH consumption, diaphorase/resazurin fluorescence; Potency, µM (doses to about 76.6 µM), usual class: inhibitors; 390,000 compounds, 0.093% hits; also: nearly all actives have a fitted effect of over 65% in size
Target sequence (O75874 whole entry R132H, stated change not applied): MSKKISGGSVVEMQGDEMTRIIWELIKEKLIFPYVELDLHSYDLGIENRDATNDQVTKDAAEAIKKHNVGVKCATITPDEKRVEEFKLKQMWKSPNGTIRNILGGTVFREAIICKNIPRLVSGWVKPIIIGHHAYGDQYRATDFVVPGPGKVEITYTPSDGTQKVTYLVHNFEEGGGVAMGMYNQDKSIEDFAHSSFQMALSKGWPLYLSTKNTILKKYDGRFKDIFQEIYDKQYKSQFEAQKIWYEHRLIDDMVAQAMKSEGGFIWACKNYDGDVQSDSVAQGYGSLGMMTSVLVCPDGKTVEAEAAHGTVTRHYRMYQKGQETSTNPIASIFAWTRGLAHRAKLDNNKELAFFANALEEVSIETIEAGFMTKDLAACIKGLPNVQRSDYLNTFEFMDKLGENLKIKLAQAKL
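IDH1-R132H (0.5 ug/mL dispensed) in pH 7.5 Tris buffer was preincubated 30 min with compound, then given a substrate mix of 0.016 mM NADPH and 2 mM alpha-KG for 80 min at room temperature; remaining NADPH was read by diaphorase/resazurin fluorescence.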
LDHA block = qHTS assay for inhibitors of human lactate dehydrogenase | L-lactate dehydrogenase A chain (Homo sapiens), P00338 | purified LDHA, NADH/diaphorase-resazurin fluorescence; stronger effect = lower value | activity change, % (values are at about 110 or 230 µM) | 480,000 compounds, 0.15% hits | AID 1347041, 2019; in the data active = activity change below about -30%; inconclusive = mostly about -25% to -30%
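Enzyme activity of human lactate dehydrogenase 5 (2 nM; 0.06 mM NADH, 0.2 mM pyruvate, 5 min, RT) is measured via a resazurin/diaphorase fluorescence readout of residual NADH.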
TGFb inhibitor = qHTS for Inhibitors of TGF-b; HepG2 CAGA-GFP TGF-b/SMAD3 reporter, GFP fluorescence, 18 h; TGF-beta stimulated, 500 pg/mL final; Potency, µM (titrated, usually from 46.1 µM), most hits filed as inhibitors; 410,000 compounds, 1.2% hits; also: nearly all actives have a fitted effect of over 65% in size
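Inhibition was scored as loss of TGF-beta-induced (500 pg/mL final, 18 hours, 37 degrees C) GFP in HEPG2 cells carrying a CAGA-GFP reporter, in DMEM with 1% FBS. Well GFP was summed per cell; Activity was normalised to unstimulated and stimulated DMSO wells, then concentration-response fitting.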
ATXN2 expr inh = Primary qHTS for Inhibitors of ATXN expression; HEK-293 ATXN2-luciferase reporter, luminescence, 24 h; Potency, µM (top dose mostly 57 µM), hits mostly inhibitors; 360,000 compounds, 0.72% hits; AID 1745845, 2022; also: nearly all actives have a fitted effect of over 55% in size
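ATXN2-luciferase reporter cells (luciferase flanked by upstream and downstream ATXN2 gene portions) were treated 24 h at 37 °C with compounds at up to 57 uM. SteadyGlo luminescence gave expression; GF-AFC fluorescence gave viability.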
ATXN viability = Viability Counterscreen for Primary qHTS for Inhibitors of ATXN expression. Potency, µM (doses to about 56.7 µM), most hits filed as cytotoxic. S2 cells (HEK-293 line with an ATXN2-luciferase reporter) viability, CellTiter-Fluor protease fluorescence, 24 h. 400,000 compounds, 0.49% hits. AID 651635, 2014; also: nearly all actives have a fitted effect of over 40% in size
HepG2 tox-1 = qHTS for Inhibitors of TGF-b: Cytotox Counterscreen | HepG2 CAGA-GFP viability, ATP luminescence, 18 h | Potency, µM (series often up to 46.1 µM), usual class: cytotoxic | 410,000 compounds, 0.76% hits | AID 588856, 2011
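CellTiter-Glo luminescence gave cytotoxicity after 18 hours at 37 degrees C. The cells were HepG2 CAGA-GFP in 1% FBS DMEM, stimulated with 500 pg/mL TGF-beta after compound addition. %Activity was normalised to no-cell wells (complete cell-killing) and DMSO (no toxicity), and curves were fitted and classified.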
TGFb CAGA inh = qHTS for Inhibitors of TGF-b: Confirmation of Cherry Picks | shares compounds with TGFb inhibitor | HepG2 CAGA-GFP TGF-b reporter, GFP fluorescence, 18 h; cells stimulated with TGF-beta, 500 pg/mL | Potency, µM (titrated, usually from 46.1 µM), usual class: inhibitors | 1,600 compounds, 63% hits | AID 720534, 2013; also: nearly all actives have a fitted effect of over 65% in size
HepG2 tox-2 = qHTS for Inhibitors of TGF-b: Cytotox Counterscreen for Cherry Picks; shares compounds with TGFb inhibitor; HepG2 CAGA-GFP viability, ATP luminescence, 18 h; cells stimulated with TGF-beta, 500 pg/mL; Potency, µM (doses to about 46.1 µM), hits mostly inhibitors; 1,600 compounds, 27% hits; also: nearly all actives have a fitted effect of over 70% in size
TGFb CCL64 inh = qHTS for Inhibitors of TGF-b: CCL64 Cells Orthogonal Assay for Cherry Picks. 1,600 compounds, 41% hits. CCL64 CAGA-GFP reporter, TGF-b stimulated, GFP fluorescence, 18 h. Potency, µM (highest dose often 46.1 µM), most hits filed as inhibitors. shares compounds with TGFb inhibitor. AID 720536, 2013; also: nearly all actives have a fitted effect of over 65% in size
TGFb COP inh = qHTS for Inhibitors of TGF-b: Hit Validation in HepG2 Cells using COP promoter; shares compounds with TGFb inhibitor; HepG2 COP-GFP TGF-b reporter, GFP fluorescence, 18 h; cells stimulated by added recombinant TGF-beta; Potency, µM (doses to about 46.1 µM), usual class: inhibitors; 1,600 compounds, 3% hits; also: nearly all actives have a fitted effect of over 70% in size
Large screens that a line does not name were inactive (follow-up assays come after a bar, where shown). The list is not random: actives were taken first. Their share in the collection is about 2.2%. Unless noted, calls follow the shape of the dose curve; as a rule, active = well fitted curve in the direction sought with a large enough effect; inconclusive = small, poorly fitted or top-dose-only effect, or another doubt; inactive = no such curve, though single readings can be large; an effect the other way counts as inactive or inconclusive.

CC(C)CCn1c(SCc2cccc(F)c2)nc2ccsc2c1=O	TGFb inhibitor inconclusive (no result: ATXN2 expr inh, ATXN viability)
CCC(C)Sc1cccc(-c2nc3cc(C)ccn3c2NC2CCCCC2)c1 (configuration not stated)	TGFb inhibitor 11.2µM, ATXN2 expr inh inconclusive, ATXN viability inconclusive | TGFb CAGA inh inconclusive | HepG2 tox-2 inconclusive | TGFb CCL64 inh 18.4µM | TGFb COP inh inactive
CN(CCOc1ccccc1)CC(=O)Nc1ccc(Cl)c(S(=O)(=O)N(C)C)c1	TGFb inhibitor inconclusive
CN(C)c1ccc(C2CNC(c3ccc(Cl)c([N+](=O)[O-])c3)c3[nH]c4ccccc4c32)cc1 (configuration not stated)	TGFb inhibitor 8.9µM, ATXN viability inconclusive (no result: ATXN2 expr inh) | TGFb CAGA inh inconclusive | HepG2 tox-2 inactive | TGFb CCL64 inh 21µM | TGFb COP inh inactive
CCN(CC(=O)Nc1cc(C)c(Cl)cc1OC)CC(=O)NC1CCS(=O)(=O)C1 (configuration not stated)	none
CCOC(=O)C1CCN(c2ccc(Cl)nn2)CC1	none
CSc1ccccc1NC(=O)C(C)N(C)CC(=O)N1CCN(Cc2ccccc2)CC1 (configuration not stated)	LDHA block inconclusive, TGFb inhibitor inconclusive | TGFb CAGA inh inconclusive | HepG2 tox-2 inactive | TGFb CCL64 inh inactive | TGFb COP inh inactive
Cc1nc(N2N=C3/C(=C/c4ccc(F)cc4)CCCC3C2c2ccc(F)cc2)sc1C(=O)N(C)C (configuration not stated)	TGFb inhibitor 12.6µM, ATXN2 expr inh inconclusive (no result: ATXN viability) | TGFb CAGA inh 23.1µM | HepG2 tox-2 inconclusive | TGFb CCL64 inh inconclusive | TGFb COP inh inactive
CCc1nc2ccc(C(=O)NCc3cccs3)cn2c1N(CC)Cc1cccc(Br)c1	TGFb inhibitor 11.2µM, ATXN2 expr inh inconclusive, ATXN viability inconclusive (no result: IDH1 R132H inh) | TGFb CAGA inh 18.4µM | HepG2 tox-2 inconclusive | TGFb CCL64 inh inconclusive | TGFb COP inh inactive
CCOc1ccc(CCN2C(=S)N([C@@H](CC(C)C)CN3CCCC3CN3C(=S)NC[C@@H]3CC(C)C)C[C@@H]2Cc2ccc(O)cc2)cc1 (some centres not stated)	TGFb inhibitor inconclusive, ATXN2 expr inh inconclusive, ATXN viability inconclusive
COC(=O)c1ccc(Cn2c(C)c(C(=O)NCc3ccc(Cl)c(Cl)c3)sc2=O)o1	TGFb inhibitor 12.6µM, ATXN2 expr inh inconclusive (no result: IDH1 R132H inh) | TGFb CAGA inh 23.1µM | HepG2 tox-2 inactive | TGFb CCL64 inh inactive | TGFb COP inh inactive
CCOc1ccc(CCN2C(=S)N([C@@H](CC(C)C)CN3CCCC3CN3C(=S)NC[C@@H]3Cc3ccc(O)cc3)C[C@@H]2CC(C)C)cc1 (some centres not stated)	TGFb inhibitor 4.5µM, ATXN viability inconclusive | TGFb CAGA inh 12µM | HepG2 tox-2 inactive | TGFb CCL64 inh inconclusive | TGFb COP inh inactive
CC(NC(=O)c1ccc(CSc2nc3ccncc3n2Cc2ccc(F)cc2)cc1)c1ccccc1 (configuration not stated)	TGFb inhibitor inconclusive, ATXN viability inconclusive
Cc1cc(Nc2nc3ccccc3[nH]c2=O)n(-c2ccccc2)n1	TGFb inhibitor 10µM | TGFb CAGA inh 8.2µM | HepG2 tox-2 inactive | TGFb CCL64 inh 12µM | TGFb COP inh inactive
Cc1cc(Cl)n2c(nc3ccccc32)c1C#N	TGFb inhibitor 1.8µM, ATXN2 expr inh inconclusive (no result: ATXN viability) | TGFb CAGA inh 1.2µM | HepG2 tox-2 5.2µM | TGFb CCL64 inh 1.5µM | TGFb COP inh 26µM
Cc1ccc(N=c2ssnc2Cl)cc1	TGFb inhibitor inconclusive
CCOC(=O)C[C@H]1c2cc(F)ccc2S(=O)(=O)N1C(C)C	TGFb inhibitor inconclusive
COc1ccc(/C=C(/NC(=O)c2ccco2)C(=O)N2CCOCC2)cc1	none
COc1cccc(N2CCN(C(=O)c3ccc(CS(=O)c4ccccc4C)o3)CC2)c1 (configuration not stated)	none
O=C(Nc1nc2cc3c(cc2s1)OCCO3)c1ccc([N+](=O)[O-])o1	TGFb inhibitor inconclusive | TGFb CAGA inh 0.82µM | HepG2 tox-2 4.1µM | TGFb CCL64 inh inconclusive | TGFb COP inh inactive
CCCCCCCCOC(=O)c1cc([N+](=O)[O-])c(Sc2ncnc3nc[nH]c23)c([N+](=O)[O-])c1	TGFb inhibitor 7.08µM, ATXN2 expr inh inconclusive, HepG2 tox-1 12.6µM (no result: ATXN viability) | TGFb CAGA inh 20.6µM | HepG2 tox-2 8.2µM | TGFb CCL64 inh 5.8µM | TGFb COP inh inconclusive
COc1ccc(C2c3c(nc(CCCc4ccccc4)[nH]c3=O)Oc3ccc4ccccc4c32)cc1OC (configuration not stated)	none (no result: IDH1 R132H inh, TGFb inhibitor, ATXN2 expr inh, ATXN viability, HepG2 tox-1)
COc1ccc(C(=O)NCCN(C)C)c2nc3ccccc3cc12	TGFb inhibitor 7.1µM, ATXN2 expr inh 3.4µM, ATXN viability inconclusive | TGFb CAGA inh 10µM | HepG2 tox-2 4.6µM | TGFb CCL64 inh inconclusive | TGFb COP inh inactive
O=C(NC(=S)Nc1ccc([N+](=O)[O-])cc1O)C1CCCCC1	TGFb inhibitor 11µM | TGFb CAGA inh 16µM | HepG2 tox-2 inconclusive | TGFb CCL64 inh inactive | TGFb COP inh inactive
Fc1cccc(/C=N/Nc2nccnc2Cl)c1	none
CCC(C(=O)Oc1c(C(C)C)cccc1C(C)C)c1ccccc1 (configuration not stated)	TGFb inhibitor inconclusive | TGFb CAGA inh inconclusive | HepG2 tox-2 inactive | TGFb CCL64 inh 21µM | TGFb COP inh inactive
Cc1ccc(Cn2ncc3c(N4CCN(CC#N)CC4)ncnc32)cc1	none
